# Experimental data: the supplement of paper PMC8728848
# Shown is part of a subset that was picked to be rich in the strongest signals.
# What was measured:
# Test in all cases: glycan array binding signal (z-score within array); higher = stronger binding
# [1] = test system: Gal(a1-3)Gal(b1-4)Glc; conditions: glycan notation: IUPAC condensed, linker removed
# Summary of the method: (§1)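 Columns mapping to the same glycan were averaged after glycan names were converted to IUPAC-condensed notation. The data come from 3228 arrays in the Consortium for Functional Glycomics database, limited to those with an available protein sequence. Binding is reported as a within-array Z-score averaged across arrays of one protein sequence and across linkers.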
# [2] = test system: Gal(a1-3)Gal(b1-3)GlcNAc(b1-2)Man(a1-3)[Gal(a1-3)Gal(b1-3)GlcNAc(b1-2)Man(a1-6)]Man(b1-4)GlcNAc(b1-4)GlcNAc; conditions: glycan notation: IUPAC condensed, linker removed
# Summary of the method: as §1
# [3] = test system: Gal(a1-3)Gal(b1-3)GlcNAc(b1-3)GalNAc; conditions: glycan notation: IUPAC condensed, linker removed
# Summary of the method: as §1
# [4] = test system: Gal(a1-3)Gal(b1-4)GlcNAc(b1-3)GalNAc; conditions: glycan notation: IUPAC condensed, linker removed
# Summary of the method: as §1
# [5] = test system: Gal(a1-3)Gal(b1-4)GlcNAc; conditions: glycan notation: IUPAC condensed, linker removed
# Summary of the method: as §1
# [6] = test system: Gal(a1-3)Gal; conditions: glycan notation: IUPAC condensed, linker removed
# Summary of the method: as §1
# [7] = test system: Fuc(a1-4)GlcNAc; conditions: glycan notation: IUPAC condensed, linker removed
# Summary of the method: as §1
# [8] = test system: Gal(a1-3)Gal(b1-3)GlcNAc; conditions: glycan notation: IUPAC condensed, linker removed
# Summary of the method: as §1
# [9] = test system: Fuc(b1-3)GlcNAc; conditions: glycan notation: IUPAC condensed, linker removed
# Summary of the method: as §1
# [10] = test system: Gal(a1-3)[Gal(a1-4)]Gal(b1-4)GlcNAc; conditions: glycan notation: IUPAC condensed, linker removed
# Summary of the method: as §1
# [11] = test system: Gal(a1-4)Gal(b1-4)Gal; conditions: glycan notation: IUPAC condensed, linker removed
# Summary of the method: as §1
# [12] = test system: Gal(a1-3)Gal(b1-4)GlcNAc(b1-2)Man(a1-3)[Gal(a1-3)Gal(b1-4)GlcNAc(b1-2)Man(a1-6)]Man(b1-4)GlcNAc(b1-4)GlcNAc; conditions: glycan notation: IUPAC condensed, linker removed
# Summary of the method: as §1
# [13] = test system: Gal(a1-3)Gal(b1-3)Glc; conditions: glycan notation: IUPAC condensed, linker removed
# Summary of the method: as §1
# [14] = test system: Gal(a1-3)GalNAc; conditions: glycan notation: IUPAC condensed, linker removed
# Summary of the method: as §1
# [15] = test system: Gal(a1-2)Gal; conditions: glycan notation: IUPAC condensed, linker removed
# Summary of the method: as §1
# [16] = test system: Gal(a1-3)Gal(b1-4)[Fuc(a1-3)]GlcNAc(b1-2)Man(a1-3)[Gal(a1-3)Gal(b1-4)[Fuc(a1-3)]GlcNAc(b1-2)Man(a1-6)]Man(b1-4)GlcNAc(b1-4)GlcNAc; conditions: glycan notation: IUPAC condensed, linker removed; mutation: R125K
# Summary of the method: as §1
# [17] = test system: Gal(a1-3)Gal(b1-4)[Fuc(a1-3)]GlcNAc; conditions: glycan notation: IUPAC condensed, linker removed; mutation: R125K
# Summary of the method: as §1
# [18] = test system: Gal(a1-3)Gal(b1-3)[Fuc(a1-4)]GlcNAc(b1-2)Man(a1-3)[Gal(a1-3)Gal(b1-3)[Fuc(a1-4)]GlcNAc(b1-2)Man(a1-6)]Man(b1-4)GlcNAc(b1-4)GlcNAc; conditions: glycan notation: IUPAC condensed, linker removed
# Summary of the method: as §1
# [19] = test system: Fuc(a1-3)[Neu5Ac(a2-3)]Gal(b1-4)GlcNAc(b1-3)GalNAc; conditions: glycan notation: IUPAC condensed, linker removed
# Summary of the method: as §1
# [20] = test system: Gal(a1-4)Gal(b1-4)GlcNAc(b1-3)Gal(b1-4)Glc; conditions: glycan notation: IUPAC condensed, linker removed
# Summary of the method: as §1
# Sequence of C3b (Homo sapiens), P01024 (P01024 23-667): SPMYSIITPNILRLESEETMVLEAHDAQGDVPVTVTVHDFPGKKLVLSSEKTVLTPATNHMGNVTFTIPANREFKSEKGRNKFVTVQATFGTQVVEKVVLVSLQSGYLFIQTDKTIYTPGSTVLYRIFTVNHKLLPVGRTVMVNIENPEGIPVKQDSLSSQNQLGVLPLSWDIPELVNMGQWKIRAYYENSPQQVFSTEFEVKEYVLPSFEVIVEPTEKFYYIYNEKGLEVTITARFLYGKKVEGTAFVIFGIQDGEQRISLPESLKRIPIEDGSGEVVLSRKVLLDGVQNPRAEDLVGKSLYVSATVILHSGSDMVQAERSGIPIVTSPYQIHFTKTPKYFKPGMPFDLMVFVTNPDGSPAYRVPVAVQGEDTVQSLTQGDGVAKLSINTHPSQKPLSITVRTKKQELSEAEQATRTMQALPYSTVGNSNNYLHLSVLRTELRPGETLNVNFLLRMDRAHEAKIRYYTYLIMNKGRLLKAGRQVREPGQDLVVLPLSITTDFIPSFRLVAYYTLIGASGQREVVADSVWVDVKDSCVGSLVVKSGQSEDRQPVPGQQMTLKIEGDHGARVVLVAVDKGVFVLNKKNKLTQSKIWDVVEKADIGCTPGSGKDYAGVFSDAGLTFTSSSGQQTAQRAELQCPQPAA
# Sequence of Aggrecan (Rattus norvegicus), NP_071526 (chain, as listed by the source): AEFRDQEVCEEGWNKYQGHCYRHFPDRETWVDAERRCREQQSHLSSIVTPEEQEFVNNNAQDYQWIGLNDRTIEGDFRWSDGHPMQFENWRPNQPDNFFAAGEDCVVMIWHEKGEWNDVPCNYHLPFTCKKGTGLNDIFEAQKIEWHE
# Sequence of PILRb (Mus musculus), Q2YSF2 (Q2YSF2 entry or part of it): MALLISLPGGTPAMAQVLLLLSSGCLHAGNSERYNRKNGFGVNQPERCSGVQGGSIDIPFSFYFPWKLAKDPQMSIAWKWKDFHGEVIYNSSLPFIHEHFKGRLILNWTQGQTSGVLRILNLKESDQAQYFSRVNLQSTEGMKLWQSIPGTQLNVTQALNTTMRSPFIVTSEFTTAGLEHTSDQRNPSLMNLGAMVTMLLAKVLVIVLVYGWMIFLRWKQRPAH
# Sequence of CHT (Homo sapiens) (chain, as listed by the source): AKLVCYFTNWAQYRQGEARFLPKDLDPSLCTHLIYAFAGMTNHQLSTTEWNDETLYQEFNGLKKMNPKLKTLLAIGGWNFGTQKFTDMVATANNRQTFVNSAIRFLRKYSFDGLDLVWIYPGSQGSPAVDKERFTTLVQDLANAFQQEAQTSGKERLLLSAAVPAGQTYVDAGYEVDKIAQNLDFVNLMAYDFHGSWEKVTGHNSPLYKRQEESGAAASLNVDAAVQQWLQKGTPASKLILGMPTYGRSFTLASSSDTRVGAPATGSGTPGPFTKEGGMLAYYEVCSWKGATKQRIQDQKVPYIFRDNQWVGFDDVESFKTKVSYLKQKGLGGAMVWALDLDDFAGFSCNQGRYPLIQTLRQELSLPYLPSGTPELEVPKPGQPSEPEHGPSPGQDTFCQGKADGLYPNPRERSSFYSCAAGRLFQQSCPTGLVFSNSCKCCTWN
# Sequence of Avaren (Actinomycete K97) (chain, as listed by the source): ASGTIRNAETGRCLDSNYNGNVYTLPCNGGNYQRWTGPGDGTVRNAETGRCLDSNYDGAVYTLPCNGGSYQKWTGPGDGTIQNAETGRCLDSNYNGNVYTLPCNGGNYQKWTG
# Sequence of CHI3L1 (Homo sapiens), P36222 (P36222 whole entry): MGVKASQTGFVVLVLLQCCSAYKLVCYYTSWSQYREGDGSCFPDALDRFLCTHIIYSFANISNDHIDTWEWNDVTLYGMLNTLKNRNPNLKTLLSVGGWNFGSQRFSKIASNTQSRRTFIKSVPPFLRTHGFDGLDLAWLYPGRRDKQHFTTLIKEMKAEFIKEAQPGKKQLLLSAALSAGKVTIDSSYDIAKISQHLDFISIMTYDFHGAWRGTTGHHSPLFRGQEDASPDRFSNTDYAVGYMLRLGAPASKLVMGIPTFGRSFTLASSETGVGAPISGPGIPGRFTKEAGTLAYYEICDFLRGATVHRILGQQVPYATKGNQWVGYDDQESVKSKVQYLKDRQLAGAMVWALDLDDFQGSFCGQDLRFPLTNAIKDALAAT
# Sequence of 6RG (Lolium perenne), B9U140 (B9U140 entry or part of it): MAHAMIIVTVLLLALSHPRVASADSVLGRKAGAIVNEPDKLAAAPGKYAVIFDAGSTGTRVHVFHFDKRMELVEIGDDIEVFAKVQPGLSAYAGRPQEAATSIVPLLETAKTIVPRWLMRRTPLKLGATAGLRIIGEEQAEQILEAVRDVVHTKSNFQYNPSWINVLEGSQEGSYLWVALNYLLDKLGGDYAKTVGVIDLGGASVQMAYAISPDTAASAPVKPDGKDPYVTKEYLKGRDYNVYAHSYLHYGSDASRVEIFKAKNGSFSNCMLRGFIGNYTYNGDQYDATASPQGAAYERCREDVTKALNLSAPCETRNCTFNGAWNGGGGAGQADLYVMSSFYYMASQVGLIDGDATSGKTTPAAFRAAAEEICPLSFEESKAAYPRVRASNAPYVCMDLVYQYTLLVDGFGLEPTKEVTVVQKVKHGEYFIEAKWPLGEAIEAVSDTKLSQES
# Sequence of wLAT-1A (Homo sapiens), Q01650 (Q01650 whole entry): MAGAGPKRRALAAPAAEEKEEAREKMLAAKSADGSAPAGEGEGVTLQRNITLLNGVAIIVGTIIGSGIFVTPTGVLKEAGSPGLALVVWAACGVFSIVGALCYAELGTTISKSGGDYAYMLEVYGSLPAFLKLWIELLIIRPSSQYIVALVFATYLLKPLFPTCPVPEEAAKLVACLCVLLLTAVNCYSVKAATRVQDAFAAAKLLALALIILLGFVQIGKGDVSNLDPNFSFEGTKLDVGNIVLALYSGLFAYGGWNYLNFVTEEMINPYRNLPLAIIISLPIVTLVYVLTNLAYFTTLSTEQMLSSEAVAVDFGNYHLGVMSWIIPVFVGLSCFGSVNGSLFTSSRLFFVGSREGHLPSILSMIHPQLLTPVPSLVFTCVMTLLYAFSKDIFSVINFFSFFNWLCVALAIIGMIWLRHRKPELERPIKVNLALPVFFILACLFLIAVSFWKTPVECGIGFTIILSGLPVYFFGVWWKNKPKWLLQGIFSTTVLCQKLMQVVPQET
# Sequence of Neurocan (Homo sapiens), O14594 (O14594 other isoform, or with tags, fused parts or gaps): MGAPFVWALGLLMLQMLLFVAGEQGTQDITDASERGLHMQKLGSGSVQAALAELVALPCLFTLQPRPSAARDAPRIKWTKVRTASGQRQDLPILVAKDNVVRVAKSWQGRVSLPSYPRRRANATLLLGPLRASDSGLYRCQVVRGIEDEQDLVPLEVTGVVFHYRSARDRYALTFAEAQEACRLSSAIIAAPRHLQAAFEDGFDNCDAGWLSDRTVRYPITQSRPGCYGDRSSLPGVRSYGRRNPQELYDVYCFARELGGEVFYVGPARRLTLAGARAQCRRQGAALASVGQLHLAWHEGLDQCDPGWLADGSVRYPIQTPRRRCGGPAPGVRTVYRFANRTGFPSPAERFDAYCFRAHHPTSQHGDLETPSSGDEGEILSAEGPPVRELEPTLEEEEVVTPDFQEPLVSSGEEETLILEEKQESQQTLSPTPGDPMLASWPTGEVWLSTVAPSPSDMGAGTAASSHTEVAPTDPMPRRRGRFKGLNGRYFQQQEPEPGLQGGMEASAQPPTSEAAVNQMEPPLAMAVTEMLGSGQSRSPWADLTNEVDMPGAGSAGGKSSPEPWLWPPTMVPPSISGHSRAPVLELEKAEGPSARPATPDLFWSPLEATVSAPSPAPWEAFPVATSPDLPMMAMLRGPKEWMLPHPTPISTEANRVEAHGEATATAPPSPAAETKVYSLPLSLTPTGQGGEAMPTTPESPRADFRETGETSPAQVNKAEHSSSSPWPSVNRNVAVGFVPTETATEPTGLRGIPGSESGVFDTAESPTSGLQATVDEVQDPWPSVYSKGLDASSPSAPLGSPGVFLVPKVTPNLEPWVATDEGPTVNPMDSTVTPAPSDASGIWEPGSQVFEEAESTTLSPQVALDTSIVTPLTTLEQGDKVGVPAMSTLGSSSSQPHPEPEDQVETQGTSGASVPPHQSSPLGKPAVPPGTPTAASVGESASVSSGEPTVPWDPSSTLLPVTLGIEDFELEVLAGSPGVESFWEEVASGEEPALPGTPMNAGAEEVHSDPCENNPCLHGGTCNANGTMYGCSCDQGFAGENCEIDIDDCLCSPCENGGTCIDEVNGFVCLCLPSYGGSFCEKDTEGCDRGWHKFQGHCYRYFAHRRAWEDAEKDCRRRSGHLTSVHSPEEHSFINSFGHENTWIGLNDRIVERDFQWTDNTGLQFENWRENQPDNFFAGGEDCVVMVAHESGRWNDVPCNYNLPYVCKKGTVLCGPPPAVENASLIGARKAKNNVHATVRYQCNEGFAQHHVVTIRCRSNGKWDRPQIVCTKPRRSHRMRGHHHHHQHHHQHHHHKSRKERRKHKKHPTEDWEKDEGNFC
# Sequence of SRLC (Mus musculus), Q8VIF6 (Q8VIF6 other isoform, or with tags, fused parts or gaps): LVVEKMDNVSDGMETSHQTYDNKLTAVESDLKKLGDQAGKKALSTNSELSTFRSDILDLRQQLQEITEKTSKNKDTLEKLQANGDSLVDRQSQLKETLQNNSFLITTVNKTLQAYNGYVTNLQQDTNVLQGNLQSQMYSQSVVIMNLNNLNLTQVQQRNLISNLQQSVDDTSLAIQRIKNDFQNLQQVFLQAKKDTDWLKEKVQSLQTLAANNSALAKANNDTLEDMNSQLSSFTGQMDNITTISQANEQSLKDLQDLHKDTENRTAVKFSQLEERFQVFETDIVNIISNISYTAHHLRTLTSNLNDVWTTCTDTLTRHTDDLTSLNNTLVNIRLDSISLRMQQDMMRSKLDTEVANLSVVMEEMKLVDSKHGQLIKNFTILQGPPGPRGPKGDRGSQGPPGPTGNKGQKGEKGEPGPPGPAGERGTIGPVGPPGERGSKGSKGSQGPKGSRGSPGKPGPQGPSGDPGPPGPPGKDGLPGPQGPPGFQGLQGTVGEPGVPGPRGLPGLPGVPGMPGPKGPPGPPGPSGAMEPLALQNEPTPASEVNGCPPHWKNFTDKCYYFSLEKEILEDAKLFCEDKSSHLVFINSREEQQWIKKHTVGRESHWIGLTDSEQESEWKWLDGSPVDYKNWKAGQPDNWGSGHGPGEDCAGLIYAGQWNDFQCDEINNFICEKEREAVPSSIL
substance,measurement,setting,value
"6RG (Lolium perenne), B9U140",glycan array binding signal (z-score),[1],-0.272
"PILRb (Mus musculus), Q2YSF2",glycan array binding signal (z-score),[2],6.25
same,glycan array binding signal (z-score),[3],-0.312
same,glycan array binding signal (z-score),[4],-0.089
same,glycan array binding signal (z-score),[5],-0.363
same,glycan array binding signal (z-score),[6],2.68
"C3b (Homo sapiens), P01024",glycan array binding signal (z-score),[7],3.19
same,glycan array binding signal (z-score),[8],1.35
same,glycan array binding signal (z-score),[1],1.67
same,glycan array binding signal (z-score),[6],2.77
CHT (Homo sapiens),glycan array binding signal (z-score),"[9]; mutation: D138V, E140I",-0.132
same,glycan array binding signal (z-score),"[10]; mutation: D138V, E140I",-0.162
same,glycan array binding signal (z-score),"[11]; mutation: D138V, E140I",-0.141
Avaren (Actinomycete K97),glycan array binding signal (z-score),[12],-0.106
same,glycan array binding signal (z-score),[1],0.305
"PILRa (Mus musculus), Q2YSF3",glycan array binding signal (z-score),[1],0.145
"SRLC (Mus musculus), Q8VIF6",glycan array binding signal (z-score),[13],-0.234
"wLAT-1A (Homo sapiens), Q01650",glycan array binding signal (z-score),[14],0.501
"Regenerating Gene IV (Homo sapiens), Q9BYZ8",glycan array binding signal (z-score),[15],6.89
"Siglec-8 (Homo sapiens), Q9NYZ4",glycan array binding signal (z-score),[7]; mutation: R125K,2.97
same,glycan array binding signal (z-score),[16],1.51
same,glycan array binding signal (z-score),[17],-0.444
same,glycan array binding signal (z-score),[10],-0.14
6RG (Lolium perenne),glycan array binding signal (z-score),[11],6.25
MpAFP RI GFP (Marinomonas primoryensis),glycan array binding signal (z-score),[18],2.56
"Neurocan (Homo sapiens), O14594",glycan array binding signal (z-score),[9],-0.101
"CHI3L1 (Homo sapiens), P36222",glycan array binding signal (z-score),[15],-0.025
"Aggrecan (Rattus norvegicus), NP_071526",glycan array binding signal (z-score),[19],0.658
same,glycan array binding signal (z-score),[15],-0.066
same,glycan array binding signal (z-score),[8],-0.05
same,glycan array binding signal (z-score),[20],-0.204
